In article PMC11062922 (Nature Chemical Biology, 2023):
Where two headings read alike, the source gives them in different places.

How the values were obtained:
SLK = conditions: read-out: apparent Kd, n = 1
STK10 = conditions: read-out: apparent Kd, n = 1

Lestaurtinib
potency estimated from few doses (SLK; compound concentrations:100 nM and 1000 nM (sheet 'Lestaurtinib' of Supplementary Table 1),run:Lestaurtinib_02496_R2,Plate:MR013): 1.31 µM | potency estimated from few doses (SLK; compound concentrations:100 nM and 1000 nM (sheet 'Lestaurtinib' of Supplementary Table 1),run:Lestaurtinib_02496_R3,Plate:MR013): 1.62 µM | potency estimated from few doses (SLK; compound concentrations:100 nM and 1000 nM (sheet 'Lestaurtinib' of Supplementary Table 1),run:Lestaurtinib_02566_R3,Plate:MR014): 1.13 µM | potency estimated from few doses (SLK; compound concentrations:100 nM and 1000 nM (sheet 'Lestaurtinib' of Supplementary Table 1),run:Lestaurtinib_02572_R3,Plate:MR015): 1.79 µM | potency estimated from few doses (SLK; compound concentrations:100 nM and 1000 nM (sheet 'Lestaurtinib' of Supplementary Table 1),run:Lestaurtinib_02577_R2,Plate:MR016): 1.32 µM | potency estimated from few doses (SLK; compound concentrations:100 nM and 1000 nM (sheet 'Lestaurtinib' of Supplementary Table 1),run:Lestaurtinib_02577_R3,Plate:MR016): 0.997 µM | potency estimated from few doses (SLK; compound concentrations:100 nM and 1000 nM (sheet 'Lestaurtinib' of Supplementary Table 1),run:Lestaurtinib_02584_R2,Plate:MR017): 1.32 µM | potency estimated from few doses (SLK; compound concentrations:100 nM and 1000 nM (sheet 'Lestaurtinib' of Supplementary Table 1),run:Lestaurtinib_02584_R3,Plate:MR017): 1.58 µM | potency estimated from few doses (SLK; compound concentrations:100 nM and 1000 nM (sheet 'Lestaurtinib' of Supplementary Table 1),run:Lestaurtinib_02601_R1,Plate:MR018): 1.76 µM | potency estimated from few doses (SLK; compound concentrations:100 nM and 1000 nM (sheet 'Lestaurtinib' of Supplementary Table 1),run:Lestaurtinib_02601_R3,Plate:MR018): 1.4 µM | potency estimated from few doses (SLK; compound concentrations:100 nM and 1000 nM (sheet 'Lestaurtinib' of Supplementary Table 1),run:Lestaurtinib_02606_R2,Plate:MR019): 1.32 µM | potency estimated from few doses (SLK; compound concentrations:100 nM and 1000 nM (sheet 'Lestaurtinib' of Supplementary Table 1),run:Lestaurtinib_02624_R1,Plate:MR020): 1.81 µM | potency estimated from few doses (SLK; compound concentrations:100 nM and 1000 nM (sheet 'Lestaurtinib' of Supplementary Table 1),run:Lestaurtinib_02624_R2,Plate:MR020): 1.13 µM | potency estimated from few doses (SLK; compound concentrations:100 nM and 1000 nM (sheet 'Lestaurtinib' of Supplementary Table 1),run:Lestaurtinib_02741_R3,Plate:MR023): 1.44 µM | potency estimated from few doses (SLK; compound concentrations:100 nM and 1000 nM (sheet 'Lestaurtinib' of Supplementary Table 1),run:Lestaurtinib_02748_R2,Plate:MR024): 1.33 µM | potency estimated from few doses (SLK; compound concentrations:100 nM and 1000 nM (sheet 'Lestaurtinib' of Supplementary Table 1),run:Lestaurtinib_02752_R3,Plate:MR025): 1.33 µM | potency estimated from few doses (SLK; compound concentrations:100 nM and 1000 nM (sheet 'Lestaurtinib' of Supplementary Table 1),run:Lestaurtinib_02765_R1,Plate:MR026): 1.32 µM | potency estimated from few doses (SLK; compound concentrations:100 nM and 1000 nM (sheet 'Lestaurtinib' of Supplementary Table 1),run:Lestaurtinib_02765_R2,Plate:MR026): 1.13 µM | potency estimated from few doses (SLK; compound concentrations:100 nM and 1000 nM (sheet 'Lestaurtinib' of Supplementary Table 1),run:Lestaurtinib_02766_R2,Plate:MR027): 1.15 µM | potency estimated from few doses (SLK; compound concentrations:100 nM and 1000 nM (sheet 'Lestaurtinib' of Supplementary Table 1),run:Lestaurtinib_02768_R1,Plate:MR028): 1.3 µM | potency estimated from few doses (SLK; compound concentrations:100 nM and 1000 nM (sheet 'Lestaurtinib' of Supplementary Table 1),run:Lestaurtinib_02768_R2,Plate:MR028): 1.4 µM | potency estimated from few doses (SLK; compound concentrations:100 nM and 1000 nM (sheet 'Lestaurtinib' of Supplementary Table 1),run:Lestaurtinib_02795_R1,Plate:MR022): 1.61 µM | potency estimated from few doses (SLK; compound concentrations:100 nM and 1000 nM (sheet 'Lestaurtinib' of Supplementary Table 1),run:Lestaurtinib_02795_R2,Plate:MR022): 1.36 µM | potency estimated from few doses (SLK; compound concentrations:100 nM and 1000 nM (sheet 'Lestaurtinib' of Supplementary Table 1),run:Lestaurtinib_02795_R3,Plate:MR022): 1.53 µM | potency estimated from few doses (SLK; compound concentrations:100 nM and 1000 nM (sheet 'Lestaurtinib' of Supplementary Table 1),run:Lestaurtinib_02802_R1,Plate:MR029): 1.15 µM | potency estimated from few doses (SLK; compound concentrations:100 nM and 1000 nM (sheet 'Lestaurtinib' of Supplementary Table 1),run:Lestaurtinib_02802_R2,Plate:MR029): 0.964 µM | potency estimated from few doses (SLK; compound concentrations:100 nM and 1000 nM (sheet 'Lestaurtinib' of Supplementary Table 1),run:Lestaurtinib_02802_R3,Plate:MR029): 1.35 µM | potency estimated from few doses (SLK; compound concentrations:100 nM and 1000 nM (sheet 'Lestaurtinib' of Supplementary Table 1),run:Lestaurtinib_03172_R2,Plate:MR031): 1.46 µM | potency estimated from few doses (SLK; compound concentrations:100 nM and 1000 nM (sheet 'Lestaurtinib' of Supplementary Table 1),run:Lestaurtinib_03172_R3,Plate:MR031): 0.914 µM | potency estimated from few doses (SLK; compound concentrations:100 nM and 1000 nM (sheet 'Lestaurtinib' of Supplementary Table 1),run:Lestaurtinib_03252_R1,Plate:MR032): 1.35 µM | potency estimated from few doses (SLK; compound concentrations:100 nM and 1000 nM (sheet 'Lestaurtinib' of Supplementary Table 1),run:Lestaurtinib_03252_R2,Plate:MR032): 1.4 µM | potency estimated from few doses (SLK; compound concentrations:100 nM and 1000 nM (sheet 'Lestaurtinib' of Supplementary Table 1),run:Lestaurtinib_03260_R1,Plate:MR033): 1.93 µM | potency estimated from few doses (SLK; compound concentrations:100 nM and 1000 nM (sheet 'Lestaurtinib' of Supplementary Table 1),run:Lestaurtinib_03260_R2,Plate:MR033): 1.93 µM | potency estimated from few doses (SLK; compound concentrations:100 nM and 1000 nM (sheet 'Lestaurtinib' of Supplementary Table 1),run:Lestaurtinib_03260_R3,Plate:MR033): 1.31 µM | potency estimated from few doses (STK10; compound concentrations:100 nM and 1000 nM (sheet 'Lestaurtinib' of Supplementary Table 1),run:Lestaurtinib_02339_R1,Plate:MR001): 0.179 µM | potency estimated from few doses (STK10; compound concentrations:100 nM and 1000 nM (sheet 'Lestaurtinib' of Supplementary Table 1),run:Lestaurtinib_02339_R2,Plate:MR001): 0.158 µM | potency estimated from few doses (STK10; compound concentrations:100 nM and 1000 nM (sheet 'Lestaurtinib' of Supplementary Table 1),run:Lestaurtinib_02339_R3,Plate:MR001): 0.0805 µM | potency estimated from few doses (STK10; compound concentrations:100 nM and 1000 nM (sheet 'Lestaurtinib' of Supplementary Table 1),run:Lestaurtinib_02364_R2,Plate:MR002): 0.14 µM | potency estimated from few doses (STK10; compound concentrations:100 nM and 1000 nM (sheet 'Lestaurtinib' of Supplementary Table 1),run:Lestaurtinib_02364_R3,Plate:MR002): 0.142 µM | potency estimated from few doses (STK10; compound concentrations:100 nM and 1000 nM (sheet 'Lestaurtinib' of Supplementary Table 1),run:Lestaurtinib_02367_R3,Plate:MR003): 0.144 µM | potency estimated from few doses (STK10; compound concentrations:100 nM and 1000 nM (sheet 'Lestaurtinib' of Supplementary Table 1),run:Lestaurtinib_02407_R1,Plate:MR005): 0.113 µM | potency estimated from few doses (STK10; compound concentrations:100 nM and 1000 nM (sheet 'Lestaurtinib' of Supplementary Table 1),run:Lestaurtinib_02422_R1,Plate:MR006): 0.162 µM | potency estimated from few doses (STK10; compound concentrations:100 nM and 1000 nM (sheet 'Lestaurtinib' of Supplementary Table 1),run:Lestaurtinib_02422_R2,Plate:MR006): 0.047 µM | potency estimated from few doses (STK10; compound concentrations:100 nM and 1000 nM (sheet 'Lestaurtinib' of Supplementary Table 1),run:Lestaurtinib_02437_R1,Plate:MR007): 0.142 µM
